NadD block: inhibitors of Staphylococcus aureus NadD | inhibition, % at 20 µM | purified NadD enzyme, colorimetric absorbance read-out | 360,000 compounds, 0.78% hits; in the data active means inhibition above about 26%
GRIN3A LBD mod: NR3A (human) ligand-binding domain modulation; NR3A LBD differential scanning fluorimetry, Tm shift; 0% = protein alone, 100% = glycine-bound protein; Tm shift relative to glycine control, % at 25 µM; 340,000 compounds, 2.5% hits; AID 1259313;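 active means melting temperature shift of at least 10% of the positive control shift, at one fixed dose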
rCAG binder: molecules binding r(CAG) RNA repeats; 370,000 compounds, 1.3% hits; inhibition, % at 3 µM; r(CAG) RNA repeat, TO-PRO-1 dye displacement fluorescence;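 active means inhibition above the plate cutoff, the mean of all test compounds on that plate plus 3 SD, cut at about 35% in these data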;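 further: 0% = DMSO alone and 100% = 100 µM mitoxantrone as full dye displacement; higher means more dye released from RNA so lower well fluorescence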
FAS TE block: inhibitors of human fatty acid synthase thioesterase domain; 360,000 compounds, 0.67% hits; recombinant FAS-TE, OMFH fluorogenic substrate, fluorescence endpoint; AID 602261; inhibition, % at 15 µM;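 active means compounds whose normalised, plate-corrected inhibition of enzyme fluorescence in the single-dose primary screen is 50% or more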;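 further: 0% = DMSO with enzyme and 100% = substrate without enzyme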
FAS-TE inh conf: confirmation of human fatty acid synthase thioesterase inhibitors. shares compounds with FAS TE block. recombinant FAS-TE, OMFH fluorogenic substrate, fluorescence. inhibition, % at 15 µM. 2,300 compounds, 45% hits. AID 624325;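 active means compounds inhibiting the enzyme by at least 50% at 15 µM in any one of the replicates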;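 further: 0% = enzyme with DMSO only and 100% = wells lacking enzyme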
* = called active by the depositor; / = no result shown. Compounds with a hit are over-represented: about 4.3% of the library has one in this group of screens.

SMILES	NadD block	GRIN3A LBD mod	rCAG binder	FAS TE block	FAS-TE inh conf
O=C(CSc1nc2ccccc2c(=O)n1-c1ccc(F)c(Cl)c1)Nc1ccc2c(c1)CCC2	19	/	5	61*	15
O=C(NC1CCCCN(Cc2ccc(Cl)cc2)C1=O)c1cccc(C(F)(F)F)c1 (stereo unspecified)	/	/	4	/	/
COc1ccc(C(=O)C2(C(=O)NC3CCCC3)CC(c3ccccc3C(F)(F)F)=NO2)cc1 (stereo unspecified)	/	/	-1	/	/
COc1cccc(NC(=S)N2CCc3cc(OC)c(OC)cc3C2COc2ccc3c(C)cc(=O)oc3c2)c1 (stereo unspecified)	10	-3	18	58*	7
O=C(COC(=O)C1CCCCC1)Nc1cc([N+](=O)[O-])ccc1F	-1	0	2	63*	69*
CN(Cc1ccc(F)cc1)C(=O)c1cccc(S(=O)(=O)NCc2ccccc2)c1	-9	0	-5	9	/
CCOc1ccc(/C=C2/SC(=O)NC2=S)cc1	1	-5	11	-5	/
COc1ccc(-c2nc(C#N)c(NCCCN(C)C)o2)cc1OC	-5	-3	0	-4	/
O=C(COC(=O)c1cc([N+](=O)[O-])ccc1N1CCOCC1)Nc1ccccc1OC(F)F	-9	2	-2	74*	79*
O=C(Nn1c(C2CCCCC2)nc2ccccc2c1=O)c1ccc([N+](=O)[O-])cc1Cl	7	1	24	62*	43*
Cc1ccc(OCCNC(=O)CNC(=O)c2ccc(Cl)c([N+](=O)[O-])c2)cc1	-5	-3	-1	62*	54*
O=C(NCC1CCN(C(=O)C(=O)c2cc3ccccc3o2)CC1)c1ccncc1	/	/	2	/	/
Cc1cccc([C@@H]2[C@@H]3C(=O)N(Cc4ccccc4)C(=O)[C@@H]3[C@]3(Cc4ccc(Cl)cc4)C(=O)N(c4ccccc4)C(=O)N23)c1	16	-4	14	93*	23
CC(=O)c1cccc2c1OC(C)C(=O)N2Cc1ccc(Cl)cc1 (stereo unspecified)	-4	/	1	57*	62*
COC(=O)[C@]12C[C@H](CC(=O)N3CCN(C(=O)C4CC4)CC3)C(=O)N(Cc3ccc4c(c3)OCO4)C1=C[C@H](COCc1ccccc1)O[C@@H]2C	/	/	5	/	/
Cc1ccc([N+](=O)[O-])cc1S(=O)(=O)NCC1COc2ccccc2O1 (stereo unspecified)	-5	-7	-3	66*	60*
O=C(C[n+]1cccc2ccccc21)c1ccc(NC(=O)c2ccccc2)cc1	6	-2	14	-2	/
COc1ccc([C@@H]2C[C@H]3[C@@H](CN2S(=O)(=O)c2ccccc2)C(=O)C[C@@H](c2ccc(OC)cc2)N3S(=O)(=O)c2ccccc2)cc1	15	/	14	76*	30
O=C1N(c2ccccc2)CC2CC(c3ccccc3)N3CCCC123 (stereo unspecified)	/	/	12	/	/
Cc1ccccc1CN1CCCCC(NC(=O)c2ccc(COc3ccccc3)cc2)C1=O (stereo unspecified)	/	/	9	/	/
COC(=O)[C@H]1C[C@@]2(N3CCCC3)c3ccccc3N(C(=O)OC(C)(C)C)[C@H]2N1C(=O)OC(C)(C)C	/	/	-1	/	/
Cc1cc(C)n(-c2cc(N3CCN(S(=O)(=O)c4ccc(Br)cc4)CC3)ccc2[N+](=O)[O-])n1	22	-3	-1	51*	12
Cc1ccc(S(=O)(=O)N(C)C)cc1NC(=S)NC(C)CCCC(C)C (stereo unspecified)	-9	-4	0	58*	53*
CN(C)CCCNC(=O)C[C@H]1C[C@H](C(=O)N2CCOCC2)[C@@]2(CCC3CCCC3)c3[nH]c4cc(-c5ccco5)ccc4c3CCN2C1=O	9	-1	7	70*	78*
O=C(CCN1C(=O)/C(=C/c2ccccc2)SC1=S)Nc1cccnc1	-3	3	2	3	/
SMILES	NadD block	GRIN3A LBD mod	rCAG binder	FAS TE block	FAS-TE inh conf
CCCCOCCCNC(=O)C[C@H]1C[C@@]2(C(=O)OC)C(=C[C@H](COCc3ccccc3)O[C@@H]2C)N(Cc2ccc(Cl)cc2Cl)C1=O	/	/	4	/	/
CCOc1ccc(NC(=O)CSc2nnc(-c3ccccc3)n2N)cc1	-4	1	0	3	/
CCOc1ccc(NC(=O)c2cc([N+](=O)[O-])ccc2N2CCOCC2)cc1	-6	-5	-1	55*	65*
O=C(O)CCN(CC(=O)c1ccc(Cl)cc1)S(=O)(=O)c1ccc([N+](=O)[O-])cc1	0	2	16	75*	72*
C[C@]12C(=O)N(c3ccc(C(F)(F)F)cc3)C(=O)N1[C@H]1c3ccccc3OC[C@@H]1[C@H]2c1ccccc1	12	0	10	82*	21
CN(CCO)c1cc(NCCCN2CCC(Cc3ccccc3)CC2)c2nonc2c1[N+](=O)[O-]	-1	1	2	68*	42*
CN(Cc1ccc2c(c1)CCCN2C)C(=O)[C@@H](Cc1ccccc1)NC(=O)[C@H]1O[C@@H](n2ccc(=O)[nH]c2=O)[C@H](O)[C@@H]1O	/	/	6	/	/
COc1ccc(-n2c(SCC(=O)Nc3cc(C)c(NC(=O)c4ccccc4)cc3OC)nnc2-c2ccco2)cc1	/	/	12	/	/
Cc1ccc(-c2cc(NC(=O)c3ccccc3)on2)cc1	-11	-13	4	0	/
COc1cccc(NC(=O)CSc2nc3n[nH]c(C)c3c(=N)n2-c2cccc(OC)c2)c1	5	-3	12	-1	/
O=C(CCCn1c(SCc2cccc([N+](=O)[O-])c2)nc2ccccc2c1=O)NCC1CCCO1 (stereo unspecified)	-10	1	-1	86*	30
COc1cccc(C(=O)Nc2ccc(C(=O)NCC3COc4ccccc4O3)cc2)c1 (stereo unspecified)	/	/	6	/	/
O=C(N/N=C/c1ccc(O)cc1)c1ccncc1	0	-11	0	-5	/
CNS(=O)(=O)c1ccc2c(c1)C(=O)c1cc(S(=O)(=O)NC)ccc1CC2	-12	2	3	82*	91*
CCc1cc2c(=O)oc(-c3ccccc3F)nc2s1	-11	2	1	75*	60*
Cc1ccc(-c2cnc3c(Nc4cccc(OC(F)(F)C(F)F)c4)nccn23)cc1	5	/	3	17	/
Cc1ccc(NC(=O)CCNS(=O)(=O)c2cc(Br)cnc2N)cc1Cl	-7	30*	12	63*	44*
CCOc1cc(C(=S)N2CCOCC2)ccc1OC(=O)c1ccccc1	-2	-5	-7	10	/
CC1(C)CC(=O)C=C(c2ccc(COC(=O)c3ccccc3)cc2)C1=O	-3	/	1	64*	43*
O=C(CCc1ccccc1)N[C@H]1C(=O)CCC[C@]12C(=O)N(Cc1ccccc1)c1ccccc12	/	/	0	/	/
CCOC1=C2[C@@H](CN(S(=O)(=O)c3ccc(C)cc3)[C@H]2c2ccc(CC)cc2)[C@H]2C(=O)N(c3ccccc3)C(=O)[C@H]2C1	-1	/	7	50*	10
O=C(CN1C(=O)/C(=C\C=C\c2ccccc2)SC1=S)Nc1ccc(F)cc1	14	7	13	7	/
CCc1ccc(CCNC(=O)OC2CCC23CCC(c2ccccc2)CC3)cc1 (stereo unspecified)	/	/	3	/	/
